# Assay results: the supplement of paper PMC9262897, “Low-cost anti-mycobacterial drug discovery using engineered E. coli” (Nature Communications, 2022)
# Structures can show the parent of a compound that is named as a salt. ± gives the standard deviation of the averaged measurements.
# Key:
# Assay in all cases: growth (OD600 after 10 h); higher = more growth (less inhibition)
# [1] = tested on: E. coli TESEC Alr+ wild-type control; details: compound 0.1 mM; raw OD600 reference: median of DMSO wells 0.241, cell-free background 0.041
# Protocol: (§1)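 TESEC Mtb Alr E. coli, or the Alr+ wild-type control, in 384-well plates with Prestwick library compounds at 0.1 mM and 1% DMSO, across arabinose induction levels of 1E3 to 1E7 nM. Growth is read as OD600 after 10 h at 37 °C in triplicate biological replicates.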
# E. coli TESEC Mtb Alr [2] = details: compound 0.1 mM
# Protocol: as §1
# E. coli TESEC Mtb Asd = details: compound 0.1 mM
# Protocol: (§2)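 TESEC E. coli strains in which the native enzyme is deleted and replaced by arabinose-inducible Mtb Asd, DapB, CysH or TrpD, each grown in its selective medium. Strains were screened against the Prestwick library at 0.1 mM and 1% DMSO in 384-well format at low and high arabinose induction. Growth is read as OD600 after 10 h in triplicate.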
# E. coli TESEC Mtb DapB = details: compound 0.1 mM
# Protocol: as §2
# E. coli TESEC Mtb Alr [3] = details: compound 0.1 mM; remark: listed apart in the source
# Protocol: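 TESEC Mtb Alr E. coli (ΔaraC ΔtolC ΔentC Δalr ΔdadX, arabinose-inducible Mtb Alr) or the Alr+ wild-type control strain, grown in defined M9-fructose medium without D-alanine in 96-well plates with Prestwick library compounds at 0.1 mM and 1% DMSO. Low Alr induction is 0.1 µM arabinose and high induction is 10 mM arabinose.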
# [4] = arabinose 1000 nM, raw OD600 reference: median of DMSO wells 0.294, cell-free background 0.041
# [5] = arabinose 10000 nM, raw OD600 reference: median of DMSO wells 0.264, cell-free background 0.041
# [6] = arabinose 100000 nM, raw OD600 reference: median of DMSO wells 0.201, cell-free background 0.041
# [7] = arabinose 1000000 nM, raw OD600 reference: median of DMSO wells 0.193, cell-free background 0.041
# [8] = arabinose 10000000 nM, raw OD600 reference: median of DMSO wells 0.146, cell-free background 0.041
# [9] = arabinose induction (level): High, raw OD600 reference: median of DMSO wells 0.331, cell-free background 0.041
# [10] = arabinose induction (level): Low, raw OD600 reference: median of DMSO wells 0.417, cell-free background 0.041
# [11] = arabinose induction (level): High, raw OD600 reference: median of DMSO wells […], cell-free background 0.041
# [12] = arabinose induction (level): Low, raw OD600 reference: median of DMSO wells 0.227, cell-free background 0.041
# [13] = arabinose 100 nM, raw OD600 reference: median of DMSO wells 0.413, cell-free background 0.052
# [14] = arabinose 10000000 nM, raw OD600 reference: median of DMSO wells […], cell-free background 0.052
Structure (SMILES),growth [1],growth (E. coli TESEC Mtb Alr [2]; [4]),growth (E. coli TESEC Mtb Alr [2]; [5]),growth (E. coli TESEC Mtb Alr [2]; [6]),growth (E. coli TESEC Mtb Alr [2]; [7]),growth (E. coli TESEC Mtb Alr [2]; [8]),growth (E. coli TESEC Mtb Asd; [9]),growth (E. coli TESEC Mtb Asd; [10]),growth (E. coli TESEC Mtb DapB; [11]),growth (E. coli TESEC Mtb DapB; [12]),growth (E. coli TESEC Mtb Alr [3]; [13]),growth (E. coli TESEC Mtb Alr [3]; [14])
CCOC(=O)/C=C(C)/C=C/C=C(C)/C=C/c1c(C)cc(OC)c(C)c1C [Etretinate],0.242 ± 0.0089,0.308 ± 0.015,0.257 ± 0.011,0.211 ± 0.0087,0.161 ± 0.0097,0.151 ± 0.0019,0.257 ± 0.042,0.341 ± 0.025,0.1575 ± 0.0014,0.186 ± 0.0064,0.41 ± 0.0092,0.344 ± 0.014
CCOC(=O)C1=C(COCCN)NC(C)=C(C(=O)OC)C1c1ccccc1Cl (centres undefined) [Amlodipine],0.231 ± 0.0038,0.2004 ± 0.0019,0.23 ± 0.022,0.179 ± 0.0029,0.0929 ± 0.0035,0.104 ± 0.0021,0.132 ± 0.0075,0.136 ± 0.0072,0.155 ± 0.077,0.205 ± 0.017,0.398 ± 0.0055,0.282 ± 0.011
CC(=O)N(O)CCCCCNC(=O)CCC(=O)N(O)CCCCCNC(=O)CCC(=O)N(O)CCCCCN [Deferoxamine mesylate],0.0549 ± 0.00064,0.054 ± 0.0048,0.0561 ± 0.0031,0.0487 ± 0.0017,0.0567 ± 0.0044,0.0625 ± 0.00017,0.139 ± 0.015,0.141 ± 0.027,0.137 ± 0.021,0.13 ± 0.0032,0.113 ± 0.046,0.0677 ± 0.0037
CCCCc1cc2ccccc2c(OCCN(C)C)n1 [Dimethisoquin hydrochloride],0.177 ± 0.0065,0.182 ± 0.0035,0.162 ± 0.0045,0.199 ± 0.0029,0.0689 ± 0.0025,0.1567 ± 0.0013,0.154 ± 0.0042,0.171 ± 0.015,0.167 ± 0.014,0.184 ± 0.012,0.3984 ± 0.0029,0.308 ± 0.011
Cc1nnc(NS(=O)(=O)c2ccc(N)cc2)s1 [Sulfamethizole],0.254 ± 0.0053,0.288 ± 0.011,0.236 ± 0.004,0.211 ± 0.032,0.155 ± 0.0088,0.139 ± 0.0043,0.326 ± 0.045,0.433 ± 0.018,0.189 ± 0.0042,0.183 ± 0.0058,0.411 ± 0.011,0.33 ± 0.011
Cn1c(=O)c2c(ncn2CC2OCCO2)n(C)c1=O [Doxofylline],0.248 ± 0.0076,0.302 ± 0.015,0.259 ± 0.01,0.197 ± 0.017,0.179 ± 0.011,0.158 ± 0.0092,0.476 ± 0.018,0.469 ± 0.035,0.1957 ± 0.00055,0.238 ± 0.0011,0.408 ± 0.0051,0.334 ± 0.01
CC(=O)OC[C@H]1O[C@@H]([S-])[C@H](OC(C)=O)[C@@H](OC(C)=O)[C@@H]1OC(C)=O.CCP(CC)CC.[Au+] [Auranofin],0.0481 ± 0.0033,0.04847 ± 0.00021,0.0451 ± 0.00026,0.0634 ± 0.012,0.0436 ± 0.00056,0.0467 ± 0.00053,0.0525 ± 0.0026,0.0514 ± 0.0016,0.0674 ± 0.019,0.111 ± 0.019,0.0775 ± 0.008,0.056 ± 0.00069
CC(C(=O)O)c1ccc(C(=O)c2ccccc2)s1 (centres undefined) [Tiaprofenic acid],0.22 ± 0.012,0.253 ± 0.021,0.246 ± 0.0058,0.201 ± 0.019,0.205 ± 0.0076,0.143 ± 0.006,0.386 ± 0.077,0.285 ± 0.099,0.182 ± 0.009,0.178 ± 0.015,0.382 ± 0.02,0.35 ± 0.019
Clc1ccc2c(c1)CCc1cccnc1C2=C1CCNCC1 [Desloratadine],0.2 ± 0.015,0.211 ± 0.0061,0.256 ± 0.0088,0.163 ± 0.0094,0.153 ± 0.0064,0.145 ± 0.0037,0.149 ± 0.023,0.251 ± 0.026,0.216 ± 0.033,0.215 ± 0.031,0.398 ± 0.0076,0.288 ± 0.016
COc1ccccc1N1CCN(CCCCNC(=O)c2ccc3ccccc3c2)CC1,0.149 ± 0.0027,0.179 ± 0.013,0.2704 ± 0.0024,0.195 ± 0.019,0.124 ± 0.0029,0.182 ± 0.0013,0.156 ± 0.0093,0.265 ± 0.013,0.188 ± 0.017,0.2 ± 0.012,0.398 ± 0.0097,0.181 ± 0.024
Nc1ccc(S(=O)(=O)NC(=O)c2ccccc2)cc1 [Sulfabenzamide],0.256 ± 0.012,0.321 ± 0.023,0.254 ± 0.005,0.221 ± 0.022,0.172 ± 0.0025,0.156 ± 0.0061,0.402 ± 0.12,0.409 ± 0.033,0.221 ± 0.016,0.245 ± 0.018,0.4062 ± 0.0031,0.334 ± 0.025
CC[C@H](C)[C@H](N)C1=N[C@H](C(=O)N[C@@H](CC(C)C)C(=O)N[C@H](CCC(=O)O)C(=O)N[C@H](C(=O)N[C@H]2CCCCNC(=O)[C@H](CC(N)=O)NC(=O)[C@@H](CC(=O)O)NC(=O)[C@H](Cc3cnc[nH]3)NC(=O)[C@@H](Cc3ccccc3)NC(=O)[C@H]([C@@H](C)CC)NC(=O)[C@@H](CCCN)NC2=O)[C@@H](C)CC)CS1 [Bacitracin],0.306 ± 0.0084,0.324 ± 0.0095,0.252 ± 0.0038,0.387 ± 0.0099,0.176 ± 0.0086,0.214 ± 0.013,0.298 ± 0.05,0.269 ± 0.054,0.266 ± 0.033,0.243 ± 0.028,0.421 ± 0.015,0.348 ± 0.028
CCCCCCC[N+](CC)(CC)CCCCc1ccc(Cl)cc1 [Clofilium tosylate],0.03993 ± 0.00025,0.03923 ± 5.8e-05,0.039 ± 0.00017,0.03977 ± 0.00021,0.03863 ± 0.00025,0.0398 ± 0.00026,0.0468 ± 0.00026,0.0474 ± 0.00051,0.0462 ± 0.00046,0.0478 ± 0.0034,0.0551 ± 0.0018,0.05213 ± 0.0004
CO/N=C(\C(=O)N[C@@H]1C(=O)N2C(C(=O)OC(C)OC(C)=O)=C(COC(N)=O)CS[C@H]12)c1ccco1 (some centres undefined) [Cefuroxime axetil],0.148 ± 0.0057,0.115 ± 0.007,0.0663 ± 0.0028,0.124 ± 0.0033,0.166 ± 0.0066,0.158 ± 0.006,0.246 ± 0.023,0.316 ± 0.011,0.196 ± 0.022,0.215 ± 0.057,0.059 ± 0.0076,0.257 ± 0.011
N=C(N)NS(=O)(=O)c1ccc(N)cc1 [Sulfaguanidine],0.249 ± 0.013,0.292 ± 0.029,0.26 ± 0.0047,0.227 ± 0.027,0.173 ± 0.0041,0.143 ± 0.0034,0.38 ± 0.028,0.383 ± 0.021,0.203 ± 0.0078,0.249 ± 0.032,0.41 ± 0.016,0.383 ± 0.022
CC1CC(OC(=O)C(O)c2ccccc2)CC(C)(C)N1C (centres undefined) [Eucatropine hydrochloride],0.245 ± 0.0073,0.326 ± 0.015,0.282 ± 0.0064,0.194 ± 0.0092,0.191 ± 0.0054,0.156 ± 0.0098,0.479 ± 0.008,0.432 ± 0.065,0.199 ± 0.033,0.227 ± 0.024,0.402 ± 0.014,0.36 ± 0.016
Nc1nc(=S)c2ncn([C@@H]3O[C@H](CO)[C@@H](O)[C@H]3O)c2[nH]1 [Thioguanosine],0.0575 ± 0.0014,0.0503 ± 0.0022,0.0465 ± 0.00055,0.0493 ± 0.00055,0.0474 ± 0.00055,0.05337 ± 0.00021,0.209 ± 0.0071,0.127 ± 0.014,0.174 ± 0.011,0.115 ± 0.032,0.225 ± 0.028,0.0964 ± 0.0089
